Sampled rows, rich in hits. Any-hit rate of the full collection: about 4.8%.
ssDAF12 agonist – S. stercoralis DAF-12 activation, primary screen; activation, % at 6.8 µM; 1% of 370,000 active; HEK293 ssDAF-12/GRIP1 lit1-tk-luc reporter, luminescence; % of 3 µM dafachronic acid response; AID 652126;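 active = activation above the mean over all tested compounds plus 3 SD, cut at about 0.9% in these data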;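 also: 0% = DMSO-only wells and 100% = 3 µM delta7-dafachronic acid wells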
hcDAF12 agonist – H. contortus DAF-12 activation, primary screen | HEK293 hcDAF-12 lit1-tk-luc reporter, luminescence; 0% DMSO, 100% Δ7-dafachronic acid | activation, % at 6.8 µM | 1.4% of 370,000 active;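 active = activation above the mean of all tested compounds plus 3 SD, cut at about 5.5% in these data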;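 also: 100% = response to 3 µM Δ7-dafachronic acid high control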
hgDAF12 agonist – agonists of H. glycines DAF-12 nuclear receptor | activation, % at 6.8 µM | 1.8% of 370,000 active | AID 687014 | HEK293 GAL4-hgDAF12 UAS-luciferase reporter, agonist luminescence; normalized to butyrate control;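 active = activation above a cutoff set at the mean of all screened compounds plus 3 SD, cut at about 10% in these data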;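 also: 0% = DMSO wells and 100% = sodium butyrate wells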
SMARCA2 act – activators of SMARCA2 function; MG213 cells, MMTV-luciferase reporter, dexamethasone, overnight; activation, % at 9.1 µM; 1% of 370,000 active; in the data active = activation above about 7.8%;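 also: 0% = vehicle wells and 100% = reference activator wells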
DAX1 inh-1 – inhibitors of DAX1 repression of SF-1 activated StAR promoter | AID 652010 | HEK293T StAR-luciferase reporter, SF-1/DAX-1 repression relief | 1.1% of 370,000 active | inhibition, % at 6.8 µM;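 active = inhibition above the mean over all tested compounds plus 3 SD, cut at about 3.6% in these data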;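 also: 0% = DAX-1 cells with DMSO and 100% = cells lacking DAX-1 with DMSO; higher inhibition means more luminescence from relief of DAX-1 repression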
DAX1 inh-2 – inhibits human nuclear receptor DAX1; P51843; HEK293 Gal4-DAX1 luciferase reporter, luminescence; inhibition, % at 6.75 µM; 0.99% of 340,000 active; AID 504766;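 active = inhibition above the mean over all tested compounds plus 3 SD, cut at about 4.2% in these data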;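 also: 0% = DAX1-transfected cells with DMSO and 100% = empty-vector control cells with DMSO; inhibition shows as a rise in luminescence from relieved DAX1 repression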
Target sequence (P51843 207-470 limits assumed): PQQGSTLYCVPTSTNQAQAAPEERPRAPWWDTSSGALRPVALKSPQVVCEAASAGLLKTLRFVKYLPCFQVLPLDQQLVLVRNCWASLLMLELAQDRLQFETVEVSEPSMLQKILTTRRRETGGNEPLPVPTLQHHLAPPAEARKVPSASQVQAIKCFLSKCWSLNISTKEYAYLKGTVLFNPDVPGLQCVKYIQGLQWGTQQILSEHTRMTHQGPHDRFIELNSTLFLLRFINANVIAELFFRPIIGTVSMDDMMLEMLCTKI
An asterisk follows results filed as active; x = not tested or not shown.

SMILES | ssDAF12 agonist | hcDAF12 agonist | hgDAF12 agonist | SMARCA2 act | DAX1 inh-1 | DAX1 inh-2
CCn1c(/C=C/c2ccccc2)nc2ccccc2c1=O | -0.9 | -0.7 | 0.0 | -0.8 | -0.5 | 0.7
COc1cccc2cc(C(=O)Nc3cc(C)cc(C)c3)/c(=N/NS(=O)(=O)c3ccccc3)oc12 | -0.8 | 1.2 | 0.0 | -2.4 | -0.7 | 0.6
O=C(COC(=O)c1ccccc1O)Nc1cccnc1Cl | -1.5 | -0.2 | -0.9 | -3.1 | -0.7 | -0.2
C=CCNC(=O)c1cnc2n(c1=O)CCS2 | -1.5 | -2.8 | 0.1 | 7.9* | -0.3 | 0.9
CC(C)CC1C(=O)N(Cc2cn(CCC3OCCCO3)nn2)CCS(=O)(=O)N1Cc1ccc(-c2ccc(Cl)nc2)cc1 (stereo not given) | -1.4 | -0.7 | 0.8 | 4.0 | -1.9 | 5.1*
COC(=O)c1sc(NC(=O)COc2ccc(OC)cc2)nc1C | -0.9 | 0.8 | 3.5 | 1.2 | -0.3 | 0.5
CCn1c(SCc2ccc(C(C)(C)C)cc2)nnc1-c1ccc(C(C)(C)C)cc1 | -1.0 | 0.5 | -1.7 | -4.6 | -1.2 | x
FC(F)(F)C1=NNC(c2ccc3ccccc3c2)=NN1 | -0.3 | 1.2 | 11.7* | -2.2 | 0.6 | 0.0
COc1ccccc1OCC(=O)Nc1ccc2c(c1)OCO2 | -0.9 | -0.8 | 2.5 | 3.4 | 1.2 | -0.7
Cc1nc(NC(=O)c2ccc(F)cc2)sc1C(=O)Nc1ccc2c(c1)CCC2 | -0.9 | 1.9 | 2.3 | 0.6 | 0.1 | -0.2
COc1c2c(c(OC)c3c1c(=O)c1ccccc1n3C)OCO2 | -0.1 | 3.4 | 0.0 | 7.9* | -0.2 | -0.7
CCc1ccc(-c2ccc(C(=O)C(F)(F)F)[nH]2)cc1 | -0.2 | 3.2 | 12.6* | 1.3 | 2.4 | 2.4
O=C1C(Cl)=C(N2CCCCCC2)C(=O)N1c1ccc(Br)cc1 | 2.2* | 0.7 | 5.1 | 1.4 | -0.4 | -0.2
N/C(=N/OC(=O)c1cccc([N+](=O)[O-])c1)c1cccc([N+](=O)[O-])c1 | -1.6 | -1.6 | 1.0 | -1.5 | -0.5 | -0.6
CCCNC(=O)Nc1nc2ccccc2s1 | -0.2 | 3.4 | 12.4* | 2.2 | 3.0 | 4.4*
COc1cc(C(c2c(C(=O)O)[nH]c3ccccc23)c2c(C(=O)O)[nH]c3ccccc23)ccc1OCc1ccccc1 | 0.5 | 5.9* | 0.5 | -0.8 | -0.2 | 1.2
CCOc1cnc(C(=O)NNC(=O)C(Br)C(C)C)o1 (stereo not given) | -1.4 | 1.6 | -0.6 | -0.1 | -0.8 | 7.8*
CC(C)[C@H]1/C(=C/C2CC2)N2C(=O)C[C@H](c3ccccc3)N=C2N1C | -0.8 | -0.3 | -1.1 | x | x | x
COc1cccc(N2CCN(CC(=O)NCc3ccco3)CC2)c1 | -0.6 | -0.6 | -2.1 | -4.5 | 0.0 | x
CCOC(=O)[C@@]12CCC3=C1N(CCC3)C(=O)[C@H](CC(=O)NCC1CCCCC1)C2 | -1.2 | -2.4 | 9.1 | 0.8 | 0.7 | x
COc1ccc(C(=O)NNC(=O)c2ccncc2)cc1 | -0.9 | -3.6 | -0.4 | -1.5 | -0.2 | -0.9
C[C@@H]1CN([C@H](C)CO)C(=O)c2cc(NC(=O)Cc3cn(C)c4ccccc34)ccc2O[C@H]1CN(C)C(=O)Nc1ccc2c(c1)OCO2 | -0.6 | 6.2* | 3.0 | -1.1 | 0.3 | -0.4
CN(c1ccccc1)S(=O)(=O)c1cc(C(=O)OCC(=O)c2c(N)n(C)c(=O)n(C)c2=O)ccc1Cl | -1.8 | -0.1 | -0.1 | -2.1 | -0.3 | -0.9
O=C1N/C(=N/N=C/c2ccco2)SC1Cc1ccccc1 (stereo not given) | -0.9 | -1.2 | -2.9 | -1.3 | 0.4 | 5.9*
O=C1C(Cl)=C(N2CCCCCC2)C(=O)N1c1ccccc1 | -1.6 | -1.8 | -0.3 | -1.0 | -0.9 | 1.5
SMILES | ssDAF12 agonist | hcDAF12 agonist | hgDAF12 agonist | SMARCA2 act | DAX1 inh-1 | DAX1 inh-2
O=C1CC[C@@H]2CC3(C[C@@H]4CCN1[C@H]24)Nc1ccccc1NC3=NC1CCCCC1 (stereo not given in full) | -1.0 | -1.3 | 1.5 | -0.8 | -0.1 | 5.2*
COc1cc(/C=C/C(=O)c2ccc3c(c2)OCO3)cc(OC)c1OC | x | x | x | x | x | -2.0
CCNC(=S)NNC(=O)CSc1nnc(-c2ccccc2)n1-c1ccc(Cl)cc1 | -1.4 | -3.6 | -0.5 | -1.9 | -0.7 | x
CS(=O)(=O)c1ccc2nc(NC(=O)c3cccc([N+](=O)[O-])c3)sc2c1 | 0.1 | 3.3 | 10.7* | 2.7 | -0.1 | 0.9
COC(=O)[C@]12C[C@H](CC(=O)NCc3ccccc3)C(=O)N(Cc3ccc4c(c3)OCO4)C1=C[C@H](COCc1ccccc1)O[C@@H]2C | -0.8 | -0.1 | 1.4 | -2.6 | -0.4 | x
O=C(Nc1nnc(C2CCCO2)s1)c1cccs1 (stereo not given) | -0.3 | 3.2 | 4.8 | 5.0 | 0.2 | -0.8
O=C(Nc1nc(-c2nc3ccccc3s2)cs1)C1COc2ccccc2O1 (stereo not given) | -1.0 | 3.6 | 3.0 | 0.1 | 1.0 | 2.0
O=C(Nc1ccc(Br)cc1Br)Nc1cccc2[nH]c([C@@H]3O[C@H](CO)[C@@H](O)[C@H](O)[C@H]3O)nc12 | 0.9* | -0.3 | 5.5 | -0.6 | 0.6 | x
CC(=O)Nc1sc2c(c1-c1nc(-c3ccccc3)cs1)CCN(C(C)C)C2 | -0.1 | 6.3* | 5.8 | x | x | x
CC[n+]1ccc(/C=C2\Sc3ccccc3N2CCCS(=O)(=O)[O-])c2ccccc21 | 1.2* | 3.6 | -1.2 | -3.6 | -0.1 | -0.1
CC(C)c1cc(C(C)C)c(S(=O)(=O)N2CCCC(C(=O)NCc3cccs3)C2)c(C(C)C)c1 (stereo not given) | -1.7 | -2.0 | -2.1 | -2.1 | -1.9 | x
O=S1(=O)N[C@H](Cc2ccccc2)COc2cc(N3CCCC3)ccc21 | -0.5 | -1.8 | -0.7 | -0.2 | 0.7 | x
O=C(CSC1=NCCS1)Nc1nc2c(s1)CCCC2 | -1.3 | 0.6 | 2.4 | 7.9* | 0.1 | 1.0
COC(=O)[C@]12C[C@H](CC(=O)NCc3ccc(OC)c(OC)c3)C(=O)N(Cc3ccc4c(c3)OCO4)C1=C[C@H](C(C)C)O[C@@H]2C1CC1 | -1.1 | 0.7 | 0.5 | 0.5 | 0.1 | x
CC1CC(=O)c2cnc(Nc3ccccc3)nc2C1 (stereo not given) | 0.1 | 3.7 | 10.0 | 2.5 | 4.0* | 3.0
COc1ccc(-n2c(=O)c(CCC(=O)N3CCN(c4cccc(OC)c4)CC3)nc3ccccc32)cc1 | -0.9 | -0.2 | 3.0 | 3.4 | 0.8 | -0.9
Cc1cccnc1NC(=O)c1ccc(S(=O)(=O)NCc2ccco2)cc1 | 0.4 | -0.6 | -0.1 | 0.1 | 1.2 | 1.1
COc1ccc2c(C)cc3nncn3c2c1 | -0.7 | 1.2 | -0.4 | 4.4 | 0.0 | 4.2*
Cc1ccc(NC(=O)O/N=C/c2ccc(N(C)C)cc2)cc1 | 0.2 | 2.4 | 13.2* | 7.3 | 1.6 | 3.1
CCOC(=O)C1=C(C)NC(C)=C(C(=O)OCC)C1/C=C/c1ccccc1OC | -1.6 | -2.4 | -1.6 | -3.4 | -1.3 | 6.4*
CCOC(=O)c1cc(C#N)c(SCC(N)=O)[nH]c1=O | -1.5 | 0.5 | 1.7 | -2.9 | 0.2 | 4.5*

Assay outcomes from PubChem.
